Source: PubChem BioAssay
TDP1 cell CPT: qHTS for Inhibitors of human tyrosyl-DNA phosphodiesterase 1 (TDP1): qHTS in cells in presence of CPT; chicken DT40 Tdp1-/-;hTDP1 cells + 20 nM CPT, ATP luminescence, 48 h; Potency, µM (top dose mostly 46.2 µM), for the others: top-dose activity change, negative = growth inhibition, actives largely listed as inhibitors; 420,000 compounds, 12% hits; further: potency means the concentration at half of the fitted maximal effect; nearly all actives have a fitted effect of over 55% in size
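Chicken DT40 Tdp1-/- cells stably complemented with human TDP1 were seeded at 400 cells/well in medium containing 20 nM camptothecin, exposed to pin-transferred compounds, and grown at 37 °C for at least 48 hr. Viability was read as ATP luminescence.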
IL1B secr inh: qHTS for Inhibitors of Inflammasome Signaling: IL-1-beta AlphaLISA Primary Screen. THP-1 LPS/ATP IL-1B secretion, AlphaLISA, 16 h; stronger effect = lower value. activity change, % at 57.5 µM. 360,000 compounds, 4.7% hits; in the data active means activity change below about -50%; inconclusive means mostly about -30% to -49%
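Secreted IL-1B measured by AlphaLISA bead assay after 16 h compound exposure of THP-1 cells; compounds (final up to 57.5 uM) added 1 h before LPS (250 ng/mL) and ATP (1.25 mM) stimulation; lower signal means less secretion.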
HT1080 IDH1KD tx: qHTS for induction of synthetic lethality in tumor cells producing 2HG: qHTS for the HT-1080-IDH1KD cell line; HT-1080 IDH1 knockdown viability, ATP luminescence, 48 h; Potency, µM (series often up to 46.1 µM), for inactives: at the highest dose activity, negative = toxicity, usual class: cytotoxic; 360,000 compounds, 2% hits; AID 686971, 2013;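 further: potency means the concentration at half of the fitted maximal effect; 0% = DMSO wells and -100% = cell-free medium wells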
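Knockdown cells (IDH1KD HT-1080) received compounds 2 h after plating at 750 cells/well and were kept 48 h at 37 °C in 5% FBS RPMI. A CellTiter-Glo luminescence read gave % activity for curve fitting.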
TDP1 cell noCPT: qHTS for Inhibitors of human tyrosyl-DNA phosphodiesterase 1 (TDP1): qHTS in cells in absence of CPT. DT40 Tdp1-/- hTDP1 cells, no CPT, ATP luminescence, 48 h. Potency, µM (titrated, usually from 46.2 µM), for the others: top-dose activity change, negative = growth inhibition, hits mostly inhibitors. 420,000 compounds, 15% hits; further: potency means the concentration at half of the fitted maximal effect; nearly all actives have a fitted effect of over 55% in size
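Readout: luminescence from CellTiter-Glo after 30 min in the dark at RT. Cells: DT40 Tdp1-/- with stable hTDP1, 400/well. Exposure: compounds alone, ≥48 hr, 37 °C.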
HT1080NT lethal: qHTS for induction of synthetic lethality in tumor cells producing 2HG: qHTS for the HT-1080-NT fibrosarcoma cell line; 360,000 compounds, 1.6% hits; AID 686970, 2013; HT-1080-NT fibrosarcoma viability, CellTiter-Glo ATP luminescence, 48 h; Potency, µM (doses to about 46.1 µM), inactives show at the highest dose activity, negative = less viability, actives largely listed as cytotoxic;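 further: NT is the 2HG producing partner of a matched IDH1 knockdown line; potency means the concentration at half of the fitted maximal effect; 0% = DMSO-treated cells and -100% = media-only wells without cells; nearly all actives have a fitted effect of over 55% in size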
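A 48-hour cytotoxicity screen used HT-1080-NT cells plated 2 hours before compound delivery. ATP-based CellTiter-Glo luminescence measured viability, normalized to DMSO and no-cell controls.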
An asterisk follows results filed as active; i = inactive; ? = inconclusive; / = no result shown; [ ] = remark or other dose. The list is not random: actives were taken first. Their share in the collection is about 19%. Unless noted, the call rests on the fitted dose curve; in most records, active means well fitted curve in the direction sought with a large enough effect; inconclusive means small, poorly fitted or top-dose-only effect, or another doubt; inactive means no such curve, though single readings can be large; an effect the other way counts as inactive or inconclusive. Unless noted, on the % scale 0 is the no-effect control and ±100 the full control effect.

SMILES	TDP1 cell CPT	IL1B secr inh	HT1080 IDH1KD tx	TDP1 cell noCPT	HT1080NT lethal
COc1ccc(C2Nc3ccccc3C(=O)N2c2ccc(F)cc2)cc1COc1ccc(NC(C)=O)cc1 (stereo unspecified)	?	/	/	25µM*	/
CC1=NOC(=O)/C1=C/c1ccc2c(c1)OCO2	9.2µM*	-13	2%	?	1%
Cc1ccc(C(=O)Nc2cccc(-c3nc(CNC(=O)c4ccc5ccccc5n4)c(C)o3)c2)s1	?	/	/	16µM*	/
c1csc(Cc2nc(-c3ccc(-n4cccc4)cc3)no2)c1	2%	-16	-11%	-5%	-1%
CCC(C(=O)Nc1cccc(S(=O)(=O)N(C)c2ccccc2)c1)c1ccccc1 (stereo unspecified)	18µM*	-1	?	18µM*	-13%
CCc1cccc(C)c1NC(=O)CCS(=O)(=O)c1ccc2c(c1)oc(=O)n2C	?	/	/	15µM*	/
COc1ccc(C(=O)CC(=O)C(=O)Nc2ccc(C)cc2Cl)cc1	?	11	12%	16µM*	18%
Cc1cc(C)c2nc(NC(=O)c3ccc(S(=O)(=O)N4CCC(C)CC4)cc3)sc2c1	-19%	/	/	-6%	/
Cc1cc(Nc2ccc(Br)c(C)c2)n2nc(-c3ccco3)nc2n1	?	/	/	21µM*	/
COC(=O)C1CCCN1C(=O)COc1ccc(Cl)cc1Br (stereo unspecified)	18µM*	8	5%	?	6%
O=C(CCOc1ccccc1)N(Cc1cccnc1)c1nc2c(F)cccc2s1	13µM*	/	/	7.3µM*	/
COc1ccc(CNCCC(c2ccc(F)cc2)c2ccc(OC(C)C)cc2)cc1OC (stereo unspecified)	16µM*	-96*	?	15µM*	23µM*
O=C(Cc1csc(-c2ccc(Cl)cc2)n1)Nc1cccc(S(=O)(=O)NC2=NCCC2)c1	-7%	-52*	1%	-14%	1%
CCCn1c(N)c(C(=O)CSc2n[nH]c(-c3ccccc3F)n2)c(=O)n(C)c1=O	21µM*	43	-9%	23µM*	1%
O=C1NC(Cc2ccccc2)c2nc3cc(F)c(F)cc3c(=O)n2-c2cc3ccccc3cc21 (stereo unspecified)	23µM*	-5	?	18µM*	?
COCCn1c(=S)[nH]c2cc(C(=O)N3CCN(C4CCCCC4)CC3)ccc2c1=O	?	24	-9%	?	-4%
COc1ccccc1OCc1ccc(C(=O)Nc2ccc(Cl)cn2)o1	10%	0	-14%	-11%	-3%
C/C(O)=C(\N=Nc1cc(C)ccc1O)C(N)=O	?	30	-4%	21µM*	-7%
CCc1nc2ccc(C(=O)N3CCN(c4ccccc4)CC3)cn2c1N(C)CCCc1ccccc1	13µM*	-4	?	16µM*	?
CC(NC(=O)C(=O)c1cn(CC(=O)N2CCOCC2)c2ccccc12)c1ccccc1 (stereo unspecified)	-12%	16	-4%	25%	-12%
C=CCN(CC=C)CC(O)Cn1c2ccccc2c2ccccc21 (stereo unspecified)	?	-74*	?	23µM*	?
CCOC(=O)N1CCC(NC(=O)C2CCN(Cc3nc(-c4ccc(CC)cc4)oc3C)CC2)CC1	?	-28	-3%	?	24%
COc1ccc(NC(=O)C2Cc3c(-c4ccncc4)ccnc3O2)cc1OC (stereo unspecified)	?	0	-10%	?	0%
CC1=C(C(=O)OC(C)C)C(c2cn(-c3ccccc3)nc2-c2cccs2)NC(=O)N1 (stereo unspecified)	?	14	-19%	23µM*	0%
CC(=O)c1ccc(NC(=O)c2ccc(S(=O)(=O)N3CCCC3)cc2)cc1	?	0	6%	16µM*	5%
SMILES	TDP1 cell CPT	IL1B secr inh	HT1080 IDH1KD tx	TDP1 cell noCPT	HT1080NT lethal
COc1cc(O)c(C(C)=O)c(OC)c1	?	-13	-1%	?	1%
CCCc1ccc(C(=O)/C=C/N(C)C)cc1	-5%	-3	-10%	3%	-12%
O=C(c1cc2c(c(-c3cccc(-c4ccncc4)c3)n1)[C@@H](CCO)N(C(=O)c1ccc3c(c1)OCO3)C2)N1CCOCC1	-24%	-5	7%	-19%	-13%
Cn1c(CC(=O)NNC(=O)c2ccc(F)cc2Cl)nc2ccccc21	16µM*	8	-7%	?	-8%
CCCCCC/C=C/c1ccc(OC)c([C@H]2[C@H]3C=CC[C@@H](C)[C@@H]3C(=O)N2Cc2ccccc2)c1	-29%	11	9%	?	8%
CCOC(=O)c1c(C)c(-c2ccccc2)n(CC(=O)NCCC(C)C)c1C	?	9	6%	10µM*	13%
CCc1ccc(-c2nc(SCC(=O)NCC3CCCO3)c(-c3ccc(F)cc3)[nH]2)cc1 (stereo unspecified)	?	/	/	18µM*	/
O=P(CCCCCCCCCP(=O)(c1ccccc1)c1ccccc1)(c1ccccc1)c1ccccc1	7.3µM*	-104*	23µM*	8.2µM*	18µM*
CNC(=S)N/N=C/c1cn(CCOc2ccc(OC)cc2)c2ccccc12	8.2µM*	-22	-13%	7.3µM*	-14%
Cc1cccc(Cn2c(=O)n(CCCC(=O)NCc3ccco3)c(=O)c3ccccc32)c1	9.2µM*	?	?	21µM*	?
Cc1cc(Cl)ccc1NC(=O)COC(=O)CCNS(=O)(=O)c1ccccc1	-12%	-8	9%	-11%	11%
CC(C)c1ccc(/C=c2\sc3nc(-c4ccncc4)nn3c2=O)cc1	?	6	11%	12µM*	7%
Cc1cc(C(=O)Nc2ccccc2-c2nc(CNC(=O)C3COc4ccccc4O3)c(C)o2)c(C)o1 (stereo unspecified)	5%[9.04 µM]	/	/	-20%	/
Cc1c(C(=O)CN2CCCC(C)(C)C2)c2ccccc2n1C	-16%	-8	-4%	?	3%
COc1ccc(OC)c(CCNC(=O)c2cnn(-c3ccccc3)c2-n2cccc2)c1	23µM*	/	/	1.8µM*	/
O=C(c1ccc(Cl)cc1)c1cccc(O)c1	?	-7	-3%	?	9%
COC(=O)c1cc(C(=O)c2ccc(C(C)(C)C)cc2)c[nH]1	?	?	-26%	12µM*	-27%
CCc1ccc(-c2cn(C3CCCCC3)c(=S)[nH]2)cc1	?	-68*	?	8.2µM*	0%
CC(=O)/C(=N/Nc1ccccc1C)N1CCOCC1	8.2µM*	14	?	21µM*	-15%
COc1ccc(C(=O)NNC(=O)C(=O)Nc2ccc(C)c(Cl)c2)cc1	23µM*	-11	-12%	?	-9%
